Screens (PubChem BioAssay)
TIM10 inh – growth inhibitors of isogenic TIM10 control yeast, primary screen, counter-screen for tim10-1 yeast inhibitor project, luminescence, uHTS; AID 463195, 2010; hit rate 1.4% among 330,000; inhibition, % at 10 µM; S. cerevisiae TIM10 strain growth, BacTiter-Glo luminescence, 24 h;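 active = inhibition of 40% or more at the single tested concentration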;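 note: wild-type TIM10 isogenic control strain grown at permissive 25 °C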
tim10-1 inh – growth inhibitors of tim10-1 mutant yeast, primary screen, luminescence, uHTS; S. cerevisiae tim10-1 ts strain growth, BacTiter-Glo, 24 h; hit rate 2.2% among 330,000; inhibition, % at 20 µM;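 active = inhibition of at least 40%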;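 note: mutant grown at 25 °C; 0% = DMSO wells with yeast and 100% = wells holding no yeast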
SKKanGAS inh – S. pyogenes SKKanGAS growth inhibitors in kanamycin, primary screen, streptokinase expression inhibitor project, SKKanGAS strain, BacTiter-Glo luminescence; 6 h; inhibition, % at 7.5 µM; hit rate 1.3% among 300,000;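 active = mean replicate score, as percent of positive control median, at least 50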;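 note: strain carries kanamycin resistance gene driven by streptokinase promoter and grows in 40 µg/ml kanamycin; loss of luminescence reflects streptokinase promoter inhibition or plain growth inhibition; 0% = median of DMSO wells and 100% = positive control at its reference dose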
NLRP3 yeast inh – NALP3 inflammasome inhibitors in reconstituted yeast, primary screen, luminescence, uHTS. Yeast reconstituted NLRP3/ASC/caspase-1, beta-gal luminescence, 24 h. inhibition, % at 10 µM. hit rate 0.39% among 330,000. AID 2825, 2010;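 active = inhibition of 50% or more; inactive = inhibition below 50%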;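 note: plate controls were induced DMSO wells for no effect and uninduced yeast grown without galactose for full effect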
tim23-1 inh – growth inhibitors of tim23-1 mutant yeast, primary screen, luminescence, uHTS. S. cerevisiae tim23-1 growth, BacTiter-Glo luminescence, 24 h. hit rate 1.3% among 330,000. AID 463212, 2010. inhibition, % at 20 µM;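 active = growth inhibition of the mutant yeast at or above 50%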;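 note: temperature-sensitive mutant grown at 25 °C; plate controls were DMSO-treated mutant yeast for no effect and medium wells lacking yeast for full effect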
NALP3 yeast conf – NALP3 inhibitors retested in yeast, confirmation, luminescence, single concentration | AID 435006, 2010 | hit rate 81% among 1,300 | yeast expressing human NALP3 | inhibition, % at 10 µM | shares compounds with NLRP3 yeast inh; in the data active = inhibition above about 48%
Casp1-ASC yeast – CASP1-PYCARD signaling inhibition in yeast, confirmatory test, counterassay for NLRP3 inhibitor program, one-dose; shares compounds with NLRP3 yeast inh; yeast expressing Caspase-1-ASC, luminescence counter screen; inhibition, % at 10 µM; hit rate 66% among 1,000
NALP3 retest – NALP3 inhibitors in yeast, repeat test, confirmation, luminescence, single concentration, retest; hit rate 53% among 1,000; shares compounds with NLRP3 yeast inh; inhibition, % at 10 µM; yeast expressing human NALP3, luminescence read-out
* marks the source's active call; other numbers are inactive results. An excerpt weighted towards active compounds, which were near 4.6% of everything screened. Cut-off read from the data, not from the text of the source, unless noted: active = inhibition above about 50%; inactive = the rest.

How did CCOc1cc(/C=C2/C(=O)ON=C2C)ccc1O do in these assays?
TIM10 inh: -19.6; tim10-1 inh: 11.1; SKKanGAS inh: 3.8; NLRP3 yeast inh: -7.5; tim23-1 inh: 11.6

How did C=CCc1ccc(OCCn2nnc3ccccc32)c(OC)c1 do in these assays?
TIM10 inh: 4.8; tim10-1 inh: 19.7; SKKanGAS inh: 0.9; NLRP3 yeast inh: 53.1*; tim23-1 inh: 32.6; NALP3 yeast conf: 63.2*; Casp1-ASC yeast: 50.2*; NALP3 retest: 31.0

What do the screens show for `CC(Oc1ccc(F)cc1)C(=O)Nc1cc(C(F)(F)F)ccc1-n1cncn1` (configuration not stated)?
TIM10 inh: 0.8; tim10-1 inh: 30.6; SKKanGAS inh: 9.7; NLRP3 yeast inh: 50.0; tim23-1 inh: 23.4; NALP3 yeast conf: 64.2*; Casp1-ASC yeast: 42.5; NALP3 retest: 38.0

Results for COc1ccc(N=C2S/C(=C\c3ccc(N4CCOCC4)o3)C(=O)N2CCc2c[nH]c3ccccc23)cc1 ?
TIM10 inh: 12.1; tim10-1 inh: 2.1; SKKanGAS inh: 59.5*; NLRP3 yeast inh: 57.2*; tim23-1 inh: 25.5; NALP3 yeast conf: 53.5*

How did CCN1CCN(c2ccc(Cl)cc2NC(=O)c2ccc(-n3nc(C)cc3C)cc2)CC1 do in these assays?
TIM10 inh: 1.2; tim10-1 inh: 9.4; NLRP3 yeast inh: 51.3*; tim23-1 inh: 15.9; NALP3 yeast conf: 44.2; Casp1-ASC yeast: 39.0; NALP3 retest: 32.1

What do the screens show for `CCN(CC)S(=O)(=O)c1cccc(C(=O)Nc2ccc(S(=O)(=O)NC3=NCCCCC3)cc2)c1`?
TIM10 inh: 0.8; tim10-1 inh: 4.5; SKKanGAS inh: -3.5; NLRP3 yeast inh: -3.9; tim23-1 inh: 2.3

Results for Clc1ccc(/C=C/c2nc3ccccc3[nH]2)cc1 ?
TIM10 inh: 36.9; tim10-1 inh: 6.8; SKKanGAS inh: 16.7; NLRP3 yeast inh: 54.0*; tim23-1 inh: 45.6; NALP3 yeast conf: 76.8*; Casp1-ASC yeast: 54.1*; NALP3 retest: 71.0*

Results for N#CCc1ccccc1C(=O)OCC(=O)N(Cc1ccccc1)Cc1ccccc1 ?
TIM10 inh: -14.1; tim10-1 inh: 0.3; NLRP3 yeast inh: 4.1; tim23-1 inh: 19.7

Results for CCCCCCN[C@H]1CCC2C3CC=C4C[C@@H](O)CC[C@]4(C)C3CC[C@@]21C (some centres not stated) ?
TIM10 inh: -37.1; tim10-1 inh: 19.0; NLRP3 yeast inh: 61.6*; tim23-1 inh: 18.2; NALP3 yeast conf: 65.5*

Results for C#CCOc1ccc(Cl)cc1/C=N/O ?
TIM10 inh: -2.1; tim10-1 inh: 12.9; SKKanGAS inh: -2.4; NLRP3 yeast inh: -14.7; tim23-1 inh: 13.3

Results for Oc1c(N=Nc2ccccc2)sc2ccccc12 ?
TIM10 inh: 3.2; tim10-1 inh: 0.7; SKKanGAS inh: 8.5; NLRP3 yeast inh: 50.6*; tim23-1 inh: 6.7; NALP3 yeast conf: 70.7*

What do the screens show for `Cc1cccc(N2CCN(CC(O)COc3ccccc3Cl)CC2)c1` (configuration not stated)?
TIM10 inh: 12.8; tim10-1 inh: -2.7; SKKanGAS inh: 9.1; NLRP3 yeast inh: 50.4*; tim23-1 inh: 28.8; NALP3 yeast conf: 64.2*; Casp1-ASC yeast: 37.2; NALP3 retest: 45.9

Results for O=C(CCCOc1ccc(Cl)cc1Cl)NCCc1ccccn1 ?
TIM10 inh: 3.2; tim10-1 inh: 16.8; SKKanGAS inh: 7.4; NLRP3 yeast inh: 19.6; tim23-1 inh: 18.4

What do the screens show for `CCN(CC)S(=O)(=O)c1cccc(-c2nc3n(n2)Cc2ccccc2-3)c1`?
TIM10 inh: 36.6; tim10-1 inh: 29.2; SKKanGAS inh: 4.9; NLRP3 yeast inh: -107.4; tim23-1 inh: 16.5; NALP3 yeast conf: -0.4

What do the screens show for `Cc1cccc(NCc2cc(Cl)ccc2O)n1`?
TIM10 inh: -5.0; tim10-1 inh: 0.9; SKKanGAS inh: 1.8; NLRP3 yeast inh: 50.9*; tim23-1 inh: 15.6; NALP3 yeast conf: 45.5; Casp1-ASC yeast: 46.8; NALP3 retest: 41.8

Results for Cc1ccc(NC(=O)CS(=O)c2ccccc2N)c(C)c1 (configuration not stated) ?
TIM10 inh: -0.7; tim10-1 inh: 6.0; SKKanGAS inh: -1.9; NLRP3 yeast inh: 5.8; tim23-1 inh: 9.8

How did Cc1cc(C(=O)COC(=O)c2nccnc2N)c(C)n1C do in these assays?
TIM10 inh: 3.2; tim10-1 inh: 4.2; SKKanGAS inh: -3.2; NLRP3 yeast inh: 6.3; tim23-1 inh: -5.7

Results for CC(OC(=O)CSc1ccc(F)cc1)C(=O)NC1(C#N)CCCCC1 (configuration not stated) ?
TIM10 inh: -0.3; tim10-1 inh: 3.1; SKKanGAS inh: 17.5; NLRP3 yeast inh: -0.3; tim23-1 inh: 2.3

Results for Cc1cccc(-n2ncc3c(NC(C)C)ncnc32)c1 ?
TIM10 inh: -9.5; tim10-1 inh: -35.3; SKKanGAS inh: 14.6; NLRP3 yeast inh: 46.8; tim23-1 inh: 28.1

How did CC1CCc2c(C(=O)Nc3ccc(N4CCOCC4)cc3)csc2C1 (configuration not stated) do in these assays?
TIM10 inh: 11.0; tim10-1 inh: 18.0; SKKanGAS inh: -5.6; NLRP3 yeast inh: 68.6*; tim23-1 inh: 10.9; NALP3 yeast conf: 53.2*; Casp1-ASC yeast: 63.6*; NALP3 retest: 52.5*

What do the screens show for `COc1ccc(S(=O)(=O)N2CCOC23CCN(S(=O)(=O)c2c(C)cc(C)cc2C)CC3)cc1`?
TIM10 inh: -7.1; tim10-1 inh: 2.4; SKKanGAS inh: 1.3; NLRP3 yeast inh: 29.5; tim23-1 inh: 18.8

Results for CCCc1nc(SCc2cccnc2)c2c(=O)n(C)c(=O)n(C)c2n1 ?
TIM10 inh: -19.4; tim10-1 inh: -11.3; SKKanGAS inh: -8.5; NLRP3 yeast inh: 53.6*; tim23-1 inh: 34.7; NALP3 yeast conf: 66.3*; Casp1-ASC yeast: 57.5*; NALP3 retest: 46.7

How did CCOc1ccc(Br)cc1CNc1ccc2c(c1)OCCO2 do in these assays?
TIM10 inh: 10.1; tim10-1 inh: 9.8; SKKanGAS inh: -5.2; NLRP3 yeast inh: 26.6; tim23-1 inh: 15.3

Results for CCCSc1ccc([C@H]2N[C@@](C)(C(=O)OC)[C@H]3C(=O)N(C)C(=O)[C@@H]23)cc1 ?
TIM10 inh: -5.5; tim10-1 inh: 1.3; SKKanGAS inh: -6.7; NLRP3 yeast inh: 51.3*; tim23-1 inh: 4.0; NALP3 yeast conf: 47.8; Casp1-ASC yeast: 16.4; NALP3 retest: 15.6
